The values that follow come from PubChem BioAssay (NCI).

Molecules are shown by their SMILES. This is part of a sample that, as a whole, favours compounds with a hit. Of some 83,000 tested, about 20% had one in any assay.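 Activity criterion: percent growth below 10, measured after cells in 96-well plates were exposed to a single compound concentration for 48 hours.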 Values without a mark were called inactive. Active and inactive are the calls of the source.

Test systems include OVCAR-5 ovarian; OVCAR-4 ovarian; SK-OV-3 ovarian; IGROV1 ovarian; OVCAR-3 ovarian; HS 578T breast; NCI/ADR-RES ovarian; T-47D breast; BT-549 breast; MDA-MB-435 melanoma; SW-620 colon; MCF7 breast; HCT-116 colon; KM12 colon; HCC-2998 colon; OVCAR-8 ovarian.
Holding throughout (experiment): NCI-60 one-dose screen, 48 h (100 = growth as untreated, 0 = no growth, -100 = all killed)
What all share (conditions): 10 µM unless noted

Regarding `COc1ccc(C(=O)/C=C/c2c(Cl)nc3c(c(C)nn3-c3ccccc3)c2-c2ccc(Br)cc2)cc1`, the growth was 99.6% in the assay with OVCAR-5 ovarian; 107% in the assay with OVCAR-4 ovarian; 97.3% with SK-OV-3 ovarian; 116% in the assay with IGROV1 ovarian; 115% in the assay with OVCAR-3 ovarian; 113% in the assay with HS 578T breast. For the same compound, the growth is 108% with NCI/ADR-RES ovarian; 100% in the assay with T-47D breast; 97.5% in the assay on BT-549 breast; 107% in the assay with MDA-MB-435 melanoma; 110% in the assay on SW-620 colon; 96.7% in the assay with MCF7 breast. The growth in the assay with HCT-116 colon was 102%; in the assay with KM12 colon, 109%.

With `Cc1nn(-c2ccccc2)c2nc(Cl)c(/C=C/C(=O)c3ccccc3)c(-c3ccccc3)c12`, the growth is 103% in the assay with OVCAR-5 ovarian; 107% in the assay with OVCAR-4 ovarian; 102% with SK-OV-3 ovarian; 120% in the assay with IGROV1 ovarian; 116% in the assay with OVCAR-3 ovarian; 95.5% in the assay on HS 578T breast. Besides, the growth was 105% in the assay on NCI/ADR-RES ovarian; 107% in the assay with T-47D breast; 87.9% in the assay with BT-549 breast; 103% in the assay on MDA-MB-435 melanoma; 112% in the assay on SW-620 colon; 96.1% in the assay with MCF7 breast. Further, the growth in the assay with HCT-116 colon is 95.5%; with HCC-2998 colon, 103%; in the assay with KM12 colon, 106%.

As to `c1ccc(N2CCN(c3nncc4ccccc34)CC2)nc1`, the growth is 105% in the assay on OVCAR-5 ovarian; 109% in the assay with OVCAR-4 ovarian; 104% in the assay on SK-OV-3 ovarian; 116% with IGROV1 ovarian; 99.9% with OVCAR-3 ovarian; 109% in the assay with HS 578T breast. For the same compound, the growth in the assay on NCI/ADR-RES ovarian was 109%; in the assay with T-47D breast it was 101%; with BT-549 breast, 104%; in the assay on MDA-MB-435 melanoma it was 104%; in the assay on SW-620 colon, 104%; with MCF7 breast it was 105%. In addition, the results for the growth in the assay with HCT-116 colon, in the assay on HCC-2998 colon and in the assay on KM12 colon were 103%, 117% and 104%, respectively.

`CC(=O)c1cc(C(=O)c2ccc3c(c2)Sc2ccccc2N3)c2c(C)cc(C)cn12`: the growth in the assay with OVCAR-5 ovarian is 39.7%; in the assay on OVCAR-4 ovarian it was 39.8%; in the assay with SK-OV-3 ovarian, 21%; in the assay with IGROV1 ovarian it was 28.3%; in the assay with OVCAR-3 ovarian, -26.1% (active); with HS 578T breast, 20.5%. Besides, the growth with NCI/ADR-RES ovarian was 12.9%; in the assay on T-47D breast, 48.2%; with BT-549 breast, 28.5%; in the assay on MDA-MB-435 melanoma, -22.1% (active); with SW-620 colon, 20.8%; in the assay with MCF7 breast, 15.1%. The figures for the growth in the assay on HCT-116 colon, in the assay on HCC-2998 colon and in the assay with KM12 colon were 3.76% (active), 18% and 11.1%, respectively.

For `O=C(O)C(=O)O`, the growth is 75.8% with OVCAR-8 ovarian; 56.8% in the assay with OVCAR-5 ovarian; 95.7% with SK-OV-3 ovarian; 114% in the assay with OVCAR-3 ovarian; 100% in the assay on HS 578T breast; -36.5% (active) with NCI/ADR-RES ovarian. The growth was 94.4% with T-47D breast; 96.4% in the assay with MDA-MB-435 melanoma; 112% in the assay on SW-620 colon; 98.4% with MCF7 breast; 101% with HCT-116 colon; 102% in the assay with KM12 colon.

`Clc1ccc(-c2nc(-c3cccs3)no2)c(Cl)c1`: the growth in the assay with SK-OV-3 ovarian is 93.9%; in the assay on IGROV1 ovarian, 66.8%; in the assay on OVCAR-3 ovarian, 99.2%; with HS 578T breast, 96.1%; in the assay on NCI/ADR-RES ovarian, 103%; in the assay on T-47D breast, 51.7%. In addition, the growth was 83% in the assay on BT-549 breast; 111% in the assay with MDA-MB-435 melanoma; 88.1% with SW-620 colon; 29.2% in the assay on MCF7 breast; 94.6% with HCT-116 colon; 68% with HCC-2998 colon. Further, in the assay with KM12 colon, the growth is 99.3%.

For `c1ccc2cc(C[n+]3ccn(CCCCCCCn4cc[n+](Cc5ccc6ccccc6c5)c4)c3)ccc2c1`, the growth is 48.2% in the assay on OVCAR-5 ovarian; 37.3% in the assay with OVCAR-4 ovarian; 36.1% with SK-OV-3 ovarian; 27.5% with IGROV1 ovarian; 44.4% with OVCAR-3 ovarian; 61.5% in the assay with HS 578T breast. Moreover, the growth in the assay on NCI/ADR-RES ovarian is 99.7%; with T-47D breast, 23.4%; with BT-549 breast, 16.7%; in the assay with MDA-MB-435 melanoma it was 32.7%; in the assay on SW-620 colon it was 74.2%; in the assay with MCF7 breast, 35.1%. Further, the growth in the assay with HCT-116 colon is 32.7%; in the assay on HCC-2998 colon it was 49.3%; with KM12 colon, 28.7%.

For the compound `COC(=O)[C@]1(C(C)C)N[C@H](c2cn(-c3ccccc3)nc2-c2ccccc2)[C@@H]2C(=O)N(c3ccc(Cl)cc3)C(=O)[C@@H]21`, the growth in the assay on OVCAR-5 ovarian was 101%; in the assay on OVCAR-4 ovarian it was 117%; in the assay with SK-OV-3 ovarian, 92.7%; in the assay with IGROV1 ovarian it was 103%; in the assay on OVCAR-3 ovarian it was 89.1%; in the assay on HS 578T breast, 117%. Also, the growth in the assay with NCI/ADR-RES ovarian is 90.3%; in the assay with T-47D breast, 93.6%; in the assay with BT-549 breast, 86.7%; in the assay with MDA-MB-435 melanoma, 105%; in the assay with SW-620 colon, 99.4%; in the assay with MCF7 breast it was 96.6%. Also, the values for the growth with HCT-116 colon, with HCC-2998 colon and with KM12 colon were 89.8%, 109% and 95.3%, respectively.

As for `N#CCCN(CCO)c1ccccc1`, the growth is 102% in the assay with OVCAR-8 ovarian; 108% with OVCAR-5 ovarian; 101% with SK-OV-3 ovarian; 103% in the assay with IGROV1 ovarian; 105% in the assay with OVCAR-3 ovarian; 102% in the assay with HS 578T breast. For the same compound, the growth in the assay on NCI/ADR-RES ovarian is 112%; with T-47D breast, 92%; with BT-549 breast it was 91.7%; in the assay on SW-620 colon, 102%; in the assay on MCF7 breast, 93.6%; in the assay with HCC-2998 colon, 129%. The growth in the assay on KM12 colon is 110%.

Take `OC(Cc1cccnc1)c1ccccc1` (stereo not given): the growth was 92.8% with OVCAR-5 ovarian; 107% with OVCAR-4 ovarian; 112% with SK-OV-3 ovarian; 114% in the assay on IGROV1 ovarian; 112% with HS 578T breast; 107% in the assay with NCI/ADR-RES ovarian. In addition, the growth in the assay on T-47D breast is 112%; with BT-549 breast, 107%; with MDA-MB-435 melanoma it was 110%; with SW-620 colon it was 100%; in the assay on MCF7 breast, 104%; with HCT-116 colon, 107%. For the same compound, the growth in the assay on HCC-2998 colon is 107%.

On to `O=C1Cc2cc(CCN3CCN(CCOCCO)CC3)c(Cl)cc2N1Cc1ccc(-c2ccccc2-c2nn[nH]n2)cc1`, for which the growth in the assay with OVCAR-5 ovarian is 96.6%; in the assay with OVCAR-4 ovarian it was 89.6%; in the assay with SK-OV-3 ovarian, 93.8%; in the assay with IGROV1 ovarian, 107%; in the assay with OVCAR-3 ovarian it was 94.5%; with HS 578T breast it was 85%. Also, the growth in the assay with NCI/ADR-RES ovarian is 90.6%; in the assay with T-47D breast it was 101%; with BT-549 breast, 87.3%; with MDA-MB-435 melanoma, 92.8%; in the assay on SW-620 colon, 95.9%; with MCF7 breast, 87.1%. In addition, the growth with HCT-116 colon was 87.8%; with HCC-2998 colon, 88.5%; in the assay with KM12 colon it was 85.2%.
